# Laboratory results taken from PubChem BioAssay (NCATS).
# Results filed as inconclusive are left out. A number with no mark means an inactive call. The call rests on the fitted dose curve; in most records, active means well fitted curve in the direction sought with a large enough effect in the signal ratio; inconclusive means small, poorly fitted or top-dose-only effect, or effect the other way, or a change in a side signal; inactive means no such curve, though single readings can be large or run the other way; the % refers to the signal ratio.
# Test: qHTS Assay for Modulators of Human Peripheral Myelin Protein 22 (PMP22) Expression/Activity (AID 1967);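 further: 0% = untreated cells and 100% end not stated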
# Details: Cell-based PMP22 reporter, dual-color luciferase ratio, 0% = compound-free control cells, mouse Pmp22 promoter in mouse Schwann cells; series mostly up to 115 µM; activity change (ratio): at the top concentration
# Text: Charcot-Marie-Tooth-Association [CMTA]
# NIH Chemical Genomics Center [NCGC]
# Charcot-Marie-Tooth (CMT) disease was first characterized by Jean-Martin Charcot and Pierre Marie in France and, independently, by Howard Henry Tooth in England in 1886. CMT is one of the most common inherited neurological diseases, affecting about 125,000 Americans. […] The most common cause of CMT is known as CMT1A, and is caused by a duplication of the PMP22 gene, leading to over-expression of this protein. PMP22 is a glycosylated intrinsic membrane protein accounting for 2-5% of the myelin protein content and over-expression leads to demyelination and subsequently axonal loss.
# A cell-based assay for PMP22 expression modulation was developed by Drs. Ned Mantei and Ueli Suter on behalf of the CMTA. This assay employs a mouse Schwann cell line, MSC80 (Boutry et al., 1992), that was engineered to have the mouse Pmp22 promoter driving expression of a green light-emitting click beetle luciferase (CBG68; Chroma-Gl developed by Promega Corp). A red light-emitting click beetle luciferase (CBR; developed by Promega Corp: CBG68 and CBR differ by only a few amino acids within the D-luciferin binding pocket) under control of the EF-alpha promoter is also stably expressed in the same cells for use as an internal control for nonspecific promoter- or reporter-based effects.
# NCGC Assay Protocol Summary:
# Cells were seeded in white solid 1536-well plates at between 500-750 cells/4uL in DMEM medium containing 10% FBS, w/o phenol red. After overnight incubation at 37 degree Celsius/5% C02, 23 nL of compounds or DMSO were delivered to each well using a pin tool, followed by 24h-incubation at 37 degree Celsius/5% C02. Then 4 uL Chroma-Glo luminescent substrate mix (Promega) was added to each well. Luminescence was measured on a ViewLux plate reader (Perkin Elmer) using a 540/25 nm filter for green luminescence and a 618/8 nm filter for red luminescence. The green and red luminescent signals were corrected for red and green luminescence filter overlap using filter calibration constants (determined using control cell lines expressing either the green or red CBLuc reporters using the procedures given in Davis et al., 2007). The %Activity was determined from the ratio of corrected green/red luminescent values. Green luminescent and ratio %Activity was determined by normalizing to the signal between of untreated cells (0% Activity)
# Keywords: luminescence, PMP22, CMT1A, NCGC, CMTA, qHTS
# Concentration-response curves were fitted to the signals arising from the green luminescence (PMP22 promoter driven expression) and the red luminescence (control promoter) as well as the calculated ratio. The concentration-effect curves were then classified based on curve quality (r2), response magnitude and degree of measured activity.
row,SMILES,activity change (ratio)
1,CN1C(=O)CCC1c1cccnc1 (stereo not drawn),8.47%
2,CN1C2CCC1CC(NC(=O)c1nn(C)c3ccccc13)C2 (stereo not drawn),1.75%
3,N[C@H](Cc1ccc(O)c(O)c1)C(=O)O,11.5%
4,CC(=O)NCCc1ccc(O)c(O)c1,6.77%
5,Nc1ncnc2c1ncn2[C@@H]1O[C@H](CO)[C@H](O)[C@H]1O,16.1%
6,C[C@H]1CC2[C@@H]3CCC4=CC(=O)C=C[C@]4(C)[C@@]3(Cl)[C@@H](O)C[C@]2(C)[C@@]1(O)C(=O)CO (stereo partly drawn),10.6%
7,CC(=O)[C@@]1(O)CC[C@H]2C3CCC4=CC(=O)CC[C@]4(C)C3CC[C@@]21C (stereo partly drawn),27.6%
8,CSc1nc(N)c2ncn([C@@H]3O[C@H](COP(=O)(O)OP(=O)(O)O)[C@H](O)[C@H]3O)c2n1,22.4%
9,Nc1nc(Nc2ccccc2)nc2c1ncn2[C@@H]1O[C@H](CO)[C@H](O)[C@H]1O,13.8%
10,NC(=NCCC[C@H](N)C(=O)O)NO,15.2%
11,CC(N)=NCCCC(N)C(=O)O (stereo not drawn),1.02%
12,C[C@]12CCC(=O)C=C1CC[C@@H]1C2[C@@H](O)C[C@@]2(C)[C@H]1CC[C@]2(O)C(=O)CO (stereo partly drawn),12.4%
13,CCCC(=O)NCCc1c2n(c3ccc(OC)cc13)Cc1ccccc1-2,6.91%
14,NCC1OC(O[C@@H]2[C@H](O)[C@@H](OC3C(O)C(N)CC(N)C3OC3OC(CO)C(O)C(O)C3N)O[C@@H]2CO)C(N)C(O)C1O (stereo partly drawn),8.75%
15,CCSC(N)=Nc1ccc(C(F)(F)F)cc1,27.9%
16,CN(C)C1C(=O)C(C(N)=O)=C(O)[C@@]2(O)C(=O)C3=C(O)c4c(O)ccc(Cl)c4[C@@H](O)C3C[C@@H]12 (stereo partly drawn),8.24%
17,CN1CCc2cc(Cl)c(O)cc2C(c2ccccc2)C1 (stereo not drawn),6.28%

row,SMILES,activity change (ratio)
1,O=C(O)CC[C@H](NC(=O)c1ccccc1C(=O)O)C(=O)O,0.938%
2,CN1C2CC(OC(=O)C(CO)c3ccccc3)CC1C1OC12 (stereo not drawn),14.5%
3,O=[N+]([O-])c1ccc(CSc2ncnc3c2ncn3[C@@H]2O[C@H](CO)[C@H](O)[C@H]2O)cc1,2.44%
4,NCCC(=O)NCCc1cnc[nH]1,21.1%
5,COc1c2c(nc3ccccc13)OC(C(C)(O)CO)C2 (stereo not drawn),-24.7%
6,O=C(Cc1ccc(Cl)c(Cl)c1)OCCN1CCCC1,2.95%
7,NC(=S)c1ccc[n+]([C@@H]2O[C@@H](COP(=O)([O-])OP(=O)(O)OC[C@H]3O[C@@H](n4cnc5c(N)ncnc54)[C@H](OP(=O)(O)O)[C@H]3O)C(O)C2O)c1 (stereo partly drawn),0.102%
8,OC[C@H]1O[C@@H](n2cnc3c(NCCc4ccccc4)ncnc32)[C@H](O)[C@H]1O,17.3%
9,COc1ccc(CCNC[C@@H](O)c2ccc(O)cc2)cc1OC,3.06%
10,N=C(N)SCCc1cccc(CCSC(=N)N)c1,17%
11,CN=C(N)NCCCC(N)C(=O)O (stereo not drawn),6.01%
12,CCCCCCCCCCCCCCC/C=C/[C@@H](O)[C@H](NC(=O)CCCCCCCCCCCCC)OC (tested in a mixture with another compound),28.3%
13,COc1cc(=O)n(C)c2c(OCC(O)C(C)(C)O)cccc12 (stereo not drawn),23.7%
14,Nc1ncnc2c1ncn2[C@@H]1O[C@H](C(=O)NC2CC2)[C@H](O)[C@H]1O,19.5%
15,COc1cc2c(cc1OC)C(c1ccccc1)CN(C)CC2 (stereo not drawn),2.58%
16,CC(=O)O[C@H]1C[C@@H]2CCC3C(CC[C@@]4(C)[C@H]3C[C@H]([N+]3(C)CCCCC3)[C@@H]4OC(C)=O)[C@@]2(C)C[C@@H]1[N+]1(C)CCCCC1 (stereo partly drawn),14.6%
